Assay outcomes from PubChem BioAssay.
In the library only some 7.3% were active in any assay of this set; here they are far more common.
Vaccinia Venus: qHTS for Stage-Specific Inhibitors of Vaccinia Orthopoxvirus: Venus Reporter Primary qHTS; Vaccinia virus Venus reporter expression, fluorescence; Potency, µM (highest dose often 36.5 µM), usual class: inhibitors; 0.46% of 330,000 active; calls by dose curve; tested in A549 cells; also: nearly all actives have a fitted effect of over 30% in size
HCV inh: qHTS Assay for Inhibitors of Hepatitis C Virus (HCV). 3.4% of 340,000 active. Potency, µM (series often up to 41.8 µM), most hits filed as inhibitors. Huh7.5.1 HCVcc-Cre infection, luciferase reporter, 44 h; active = well fitted inhibition curve with a large enough effect; inconclusive = small, poorly fitted or top-dose-only effect, or another doubt; inactive = no such curve, though single readings can be large or run the other way
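1,000 cells/well; 4 h culture; + compound; + HCVcc-Cre (~0.5 moi); 44 h; luciferase substrate, RT 15 min; read 15 sec.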
FMDV antiviral: High Throughput Screening for Foot and Mouth Disease Virus Antivirals; FMDV antiviral cell-based qHTS; Potency, µM (doses to about 57.9 µM), hits mostly inhibitors; 1.2% of 410,000 active; AID 1159524, 2015; calls by dose curve; tested in HEK293T cells; also: read-out not given here; nearly all actives have a fitted effect of over 45% in size
HCMV antiviral: qHTS Assay for inhibitors of the human cytomegalovirus (HCMV); HFF cells, HCMV-luciferase reporter, 72 h; hits give low values; activity change, negative = inhibition, % at 57.5 µM; 4.5% of 410,000 active; AID 1259415, 2018; in the data active = activity change below about -60%; inconclusive = no clear call, values can overlap the other calls; inactive = above about -39%
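HFF cells seeded 16 h at 37C, treated with compounds, infected with luciferase-reporter HCMV at MOI 1 PFU/cell; luciferase read at 72 h post infection, normalized to buffer-only and Salinomycin controls.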
Vaccinia mCherry: qHTS for Stage-Specific Inhibitors of Vaccinia Orthopoxvirus: mCherry Reporter Primary qHTS | Vaccinia virus mCherry reporter infection, fluorescence | Potency, µM (titrated, usually from 36.5 µM), most hits filed as inhibitors | 0.63% of 310,000 active | AID 720579, 2013; calls by dose curve; tested in A549 cells; also: nearly all actives have a fitted effect of over 35% in size
Numbers stand for hits; – = inactive; ? = inconclusive; · = no result shown; [ ] = dose if it differs, or a comment.

SMILES | Vaccinia Venus | HCV inh | FMDV antiviral | HCMV antiviral | Vaccinia mCherry
COCC(=O)Nc1cc(C(=O)N2CC3CCCC2C3)c2c(c1)nc(-c1ccncc1)n2C (configuration not stated) | – | · | – | · | –
Cc1cc(C)c2c(CC(=O)Nc3nnc(C(C)C)s3)coc2c1 | ? | · | – | ? | –
CN(Cc1ccccc1N1CCCC1)C(=O)c1cc2ccccc2o1 | – | ? | – | – | –
COc1cccc(CNC(=O)C(=O)NCC(c2cccs2)S(=O)(=O)c2cccs2)c1 (configuration not stated) | ? | · | ? | – | ?
COc1cc(OC)c(C(=O)O/N=C(\N)c2ccc(C)cc2)cc1OC | – | 11µM | – | – | –
CCOC(=O)/C=C/C(=O)Nc1ccccc1-c1ccccc1NC(=O)/C=C/C(=O)OCC | – | 13µM | ? | -98 | –
CC#C[C@]1(O)CC[C@H]2[C@@H]3CCC4=CC(=O)CCC4=C3[C@H](c3ccc(N(C)C)cc3)C[C@@]21C | · | · | – | · | ·
O=C(NCCc1ccc(Cl)cc1)c1cccn1-c1nnc(N2CCCC2)s1 | – | · | – | – | –
COc1ccc(C(CC(=O)N2CCCC2)c2ccc(F)cc2)cc1 (configuration not stated) | – | – | – | – | –
O=C(CSc1nnc(-c2ccncc2)o1)NCc1ccccc1 | – | – | – | -90 | –
CCC(C)n1c(=N)c(C(=O)NCc2ccccc2)cc2c(=O)n3cc(C)ccc3nc21 (configuration not stated) | – | · | – | -73.3 | –
COc1ccc(C(CCN2CCOCC2)c2c(OC)cc(OC)c3ccc(=O)oc23)cc1 (configuration not stated) | – | 2.82µM | – | – | –
Cc1cccc(OCC(=O)Nc2ccc(N3CCN(C(=O)c4ccco4)CC3)cc2)c1C | – | – | – | – | –
CCCCOc1ccc(CC2CCC(=O)NC2=O)cc1 (configuration not stated) | – | – | – | – | –
C=CC[C@]12CC=CC(=O)[C@@]1(O)O[C@H](c1ccc(OC)c(OC)c1)[C@H]2C | – | – | 20µM | – | –
CCCCCCCC(=O)Nc1ccc(C(=O)N/N=C/c2cccc([N+](=O)[O-])c2)cc1 | – | ? | – | -69 | –
O=C(CCCN1C(=O)/C(=C/c2cccs2)SC1=S)NNC(=O)c1cccnc1 | · | – | – | ? | ·
O=C(COc1ccc2c3c(c(=O)oc2c1)CCCC3)NCc1ccccn1 | · | – | – | – | ·
Cc1cc2c(cc1C)N(C(=O)CCl)CC(=O)N2 | ? | · | 40µM | · | –
COc1cccc(-c2nc3cc4c(cc3cc2CN(C(=O)c2csc(C)n2)C2CC2)CCC4)c1OC | – | · | 14.1µM | · | ?
O=C(COC(=O)c1ccc(F)cc1F)Nc1ccc(S(=O)(=O)N2CCOCC2)cc1 | – | · | – | – | –
CC(=O)Nc1ccc(C=NNc2nnc(NN=Cc3ccc(NC(C)=O)cc3)c3ccccc23)cc1 | – | 22µM | – | – | –
Fc1cccc(CN(C2=NCCN2)c2c(Cl)cccc2Cl)c1 | – | ? | – | -63 | –
COc1ccc2sc(-c3ccc(SC)cc3)c(C#CCO)c2c1 | ? | 2.8µM | – | – | ?
CCOC(=O)C(C)C(C)=O (configuration not stated) | ? | – | – | · | 0.32µM
SMILES | Vaccinia Venus | HCV inh | FMDV antiviral | HCMV antiviral | Vaccinia mCherry
CC(C)Sc1ncc(Cl)c(C(=O)N(Cc2ccc(N(C)C)cc2)C2CCS(=O)(=O)C2)n1 (configuration not stated) | – | · | – | – | –
Cc1ccc(C(=O)N(C)CC(=O)Nc2ccc(Cl)c(C(F)(F)F)c2)cc1S(=O)(=O)N1CCCCC1 | · | 7.9µM | ? | – | ·
COc1ccc(OC)c(NC(=O)CSC2=Nc3ccccc3C3=NC(CC(=O)NCc4ccc5c(c4)OCO5)C(=O)N23)c1 (configuration not stated) | – | · | – | – | –
CCOC(=O)Cc1csc(NC(=O)COc2ccc(N(C)S(=O)(=O)c3cccs3)cc2)n1 | – | ? | 25.1µM | – | ·
O=C(CCCN1C(=O)/C(=C/c2cccs2)SC1=S)Nc1cccnc1 | – | ? | – | -98 | –
COc1ccc(C)cc1NS(=O)(=O)c1ccc(NC(=O)CN(c2cc([N+](=O)[O-])ccc2C)S(C)(=O)=O)cc1 | ? | 10µM | – | – | –
Cc1n[nH]c(C)c1CCCCOc1ccccc1 | – | – | ? | -82.4 | –
Cc1ccc(NC(=O)c2cc(S(=O)(=O)N3CCOCC3)ccc2Cl)cc1S(=O)(=O)N1CCOCC1 | · | – | ? | – | ·
CN(Cc1ccco1)c1cc(-c2ccc3c(c2)OCO3)ncn1 | · | · | – | · | ·
CC(=O)Oc1ccc2cc(-c3nc4c(s3)CCc3ccccc3-4)c(=O)oc2c1 | – | · | · | · | –
O=C(COc1ccc(S(=O)(=O)NC2CCCC2)cc1)N1CCCCC1 | – | · | – | – | –
N#Cc1ccc2nc(-c3ccc(CN4CCC(n5cc(-c6ccccc6)[nH]c5=O)CC4)cc3)c(-c3ccccc3)nc2c1 | · | · | · | -99.0 | ·
CSc1ccccc1OCc1cc(C(=O)NCCC2=CCCCC2)no1 | – | – | – | – | –
COc1cccc(CNC(=O)c2c(C)oc3ncnc(N4CCOCC4)c23)c1 | – | · | – | – | –
